NPYLR7 agonist: mosquito NPYLR7 agonism; AID 1259423; HEK293T NPYLR7/Galpha15, GCaMP6s calcium fluorescence; actives 0.15% (n = 270,000); activation, % at 10 µM; in the data active = activation above about 40%;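 note: 0% = vehicle and 100% = reference agonist at the receptor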
mcGAS inh: blocks mouse cGAS activity; Q8C6L5; recombinant cGAS, Kinase-Glo ATP depletion luminescence; inhibition, % at 12.5 µM; actives 0.15% (n = 160,000); AID 1259399;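 note: 0% = negative control wells and 100% = reference inhibitor with no enzyme activity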
Target sequence (Q8C6L5 whole entry, looked up): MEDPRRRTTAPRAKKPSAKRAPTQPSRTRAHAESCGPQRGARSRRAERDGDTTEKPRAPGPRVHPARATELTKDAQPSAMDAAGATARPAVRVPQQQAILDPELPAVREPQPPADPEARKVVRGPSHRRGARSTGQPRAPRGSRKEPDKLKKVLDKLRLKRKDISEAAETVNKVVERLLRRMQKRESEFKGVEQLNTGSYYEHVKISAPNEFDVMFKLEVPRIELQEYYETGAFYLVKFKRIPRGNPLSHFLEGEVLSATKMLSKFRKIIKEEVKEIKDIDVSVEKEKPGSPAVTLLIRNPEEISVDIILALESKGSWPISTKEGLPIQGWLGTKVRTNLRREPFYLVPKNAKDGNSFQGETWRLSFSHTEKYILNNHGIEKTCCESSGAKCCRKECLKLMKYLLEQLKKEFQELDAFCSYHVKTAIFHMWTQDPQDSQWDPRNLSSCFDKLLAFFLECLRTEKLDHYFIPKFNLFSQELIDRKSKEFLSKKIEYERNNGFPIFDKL
hcGAS lum: blocks human cGAS activity. inhibition, % at 12.5 µM. actives 0.081% (n = 290,000). recombinant h-cGAS, ATP depletion, Kinase-Glo luminescence. Q8N884;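 note: 0% = vehicle reaction and 100% = reaction without DNA for no activity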
* marks the source's active call; other numbers are inactive results; ! = a repeat was not active. Sampled rows, rich in hits. Any-hit rate of the full collection: about 0.24%. Cut-off read from the data, not from the text of the source, unless noted: active = inhibition above about 40%; inactive = the rest.

For Cc1oc(-c2cccs2)nc1-c1nccn1Cc1noc(C(C)C)n1 the results were mcGAS inh -9.2 and hcGAS lum -5.7.
Cc1cc(C)nc(SCc2cc(=O)c(OC(=O)Cc3ccc(F)cc3)co2)n1 was read as NPYLR7 agonist -15.7, mcGAS inh 81.6* and hcGAS lum 4.9.
Screening NC(=O)c1ccsc1NC(=O)CN1CCCc2ccccc21 returned NPYLR7 agonist -11.3 and hcGAS lum 0.1.
For N=C(N)c1ccc(OCCCCCOc2ccc(C(N)=O)cc2)cc1 the results were NPYLR7 agonist 5.0, mcGAS inh 0.0 and hcGAS lum -6.0.
`CSCC(=O)N(CC1CCN(Cc2ccccc2C)CC1)CC1CCCO1` (configuration not stated) gave NPYLR7 agonist 1.8 and hcGAS lum -7.3.
`CCN(CC)c1ccc(/C=C2\SC(=S)N(CCS(=O)(=O)O)C2=O)cc1` gave NPYLR7 agonist 137.0*, mcGAS inh -8.3 and hcGAS lum -17.4.
Screening Cc1sc(-n2c(C)ccc2C)c(C(=O)O)c1C returned NPYLR7 agonist 7.0, mcGAS inh 1.9 and hcGAS lum 0.3.
Screening O=c1oc2c(CN3CCN(CCO)CC3)c(O)ccc2cc1-c1nc2ccccc2s1 returned NPYLR7 agonist 65.6* and hcGAS lum -5.4.
Screening C=CCN1C(=O)c2cccc3c(Cl)ccc(c23)C1=O returned NPYLR7 agonist 2.8, mcGAS inh -4.9 and hcGAS lum -3.3.
Screening COc1ccc(/C=C2\SC(=S)N(C(CCSC)C(=O)O)C2=O)cc1OC (configuration not stated) returned NPYLR7 agonist -2.4, mcGAS inh -3.3 and hcGAS lum -8.4.
CCOC(=O)N1CCN(C(=O)Cn2nnnc2CN2CCCC2)CC1 was read as NPYLR7 agonist -4.3, mcGAS inh -8.5 and hcGAS lum -5.3.
Screening CCCc1nn2c(N)c(C=C3C=CC(=O)C=C3)c(=O)nc2s1 returned NPYLR7 agonist -3.5 and hcGAS lum 13.1.
For CNC(=O)c1cnc(/C=C/c2csc(-c3ccsc3)n2)[nH]c1=O the results were NPYLR7 agonist 67.1* and hcGAS lum 2.4.
CN(C)CCNC(=O)CN1Cc2ccc(N3CCOCC3)nc2C1=O was read as NPYLR7 agonist 12.8, mcGAS inh -4.2 and hcGAS lum -3.4.
For CCOc1ccccc1CN1CCCn2cccc2C1c1ccc(F)cc1F (configuration not stated) the results were NPYLR7 agonist 1.1, mcGAS inh 4.7 and hcGAS lum -1.1.
`COc1ccc(CCNC(=O)c2c(C)noc2-c2ccccc2Cl)cn1` gave NPYLR7 agonist 9.8, mcGAS inh -8.3 and hcGAS lum -3.2.
Screening CC(C)CN1C(=O)SC(Nc2ccccc2)C1=O (configuration not stated) returned NPYLR7 agonist 15.7, mcGAS inh -4.6 and hcGAS lum -7.7.
CCCc1nn(-c2ccccc2Cl)c(C)c1C(=O)NCC1CCCO1 (configuration not stated) was read as NPYLR7 agonist 3.4, mcGAS inh -4.6 and hcGAS lum -2.7.
For Cc1cccc(-n2nc(C(=O)N(C)C3CCCCC3)c(=O)n(Cc3ccc(C(F)(F)F)cc3)c2=O)c1 the results were NPYLR7 agonist 15.0, mcGAS inh -4.1 and hcGAS lum -3.9.
`Oc1cc(O)c2c(c1)O[C@H](c1cc(O)c(O)c(O)c1)[C@H](O)C2` gave mcGAS inh 24.7 and hcGAS lum 79.4*.
Screening COc1c(O)cc2c(=O)oc3c(OC)c(O)cc4c(=O)oc1c2c34 returned NPYLR7 agonist 3.7, mcGAS inh 7.8 and hcGAS lum 75.3*.
For O=C1c2ccccc2-c2nc3ccccc3nc21 the results were NPYLR7 agonist 2.3 and hcGAS lum -0.7.
For CCOc1cccc(C=C2Oc3cc(O)ccc3C2=O)c1OC the results were NPYLR7 agonist 69.7* and hcGAS lum -3.6.
Screening CCOC(=O)c1c(N=Cc2nc(-c3ccccc3)oc2O)sc(C)c1C returned NPYLR7 agonist -4.7, mcGAS inh -2.9 and hcGAS lum -5.3.
CN(CC(=O)NC1CCCC1)Cc1ccc(Cl)s1 was read as NPYLR7 agonist 7.3 and hcGAS lum -5.0.
For O=C(O)C1C2CC3C1C(=O)Oc1ccccc1C1c4sc(=O)[nH]c4SC2C13 (configuration not stated) the results were NPYLR7 agonist 15.3, mcGAS inh 13.7 and hcGAS lum -4.0.
`CCCCN(CC(=O)Nc1c(-c2ccccc2)c(C)nn1-c1ccccc1C)S(=O)(=O)c1ccc(F)cc1` gave NPYLR7 agonist 47.7*, mcGAS inh -4.8 and hcGAS lum -1.7.
For COc1ccccc1C=C1Oc2cc(O)ccc2C1=O the results were NPYLR7 agonist 17.4 and hcGAS lum -5.3.
For Oc1ccc(Br)cc1C=Nn1cc(-c2ccccc2)[nH]c1=S the results were NPYLR7 agonist -7.6 and hcGAS lum -2.1.
For Cc1c(C#N)sc(NC(=O)CCl)c1C#N the results were NPYLR7 agonist 2.3, mcGAS inh 44.6* and hcGAS lum 6.9.
Cc1[nH]ccc2c1[nH]c1cc(=O)ccc12 was read as NPYLR7 agonist -3.6, mcGAS inh 43.3* and hcGAS lum 49.0*!.
Screening O=c1oc2ccc(Br)cc2cc1-c1nnc(Nc2cccc3ccccc23)s1 returned NPYLR7 agonist -3.0 and hcGAS lum 2.6.
For COCCNC(=O)c1cc(NC(=O)Nc2ccc(SC)cc2)ccc1N1CCC(C)CC1 the results were NPYLR7 agonist 35.1, mcGAS inh -5.8 and hcGAS lum -6.3.
For O=C1/C(=C/c2cc3ccccc3o2)Oc2cc(O)ccc21 the results were NPYLR7 agonist 49.4* and hcGAS lum -11.1.
CCCN(Cc1cc(C)ccc1C)CC(O)Cc1ccccc1 (configuration not stated) was read as NPYLR7 agonist 3.3, mcGAS inh 62.3* and hcGAS lum -5.3.
O=C1/C(=C/c2cc3ccccc3o2)Oc2c1ccc(O)c2CN1CCN(CCO)CC1 was read as NPYLR7 agonist 108.4*, mcGAS inh 4.8 and hcGAS lum 4.6.
For Oc1cc(O)c2c(c1)O[C@H](c1ccc(O)c(O)c1)[C@@H](O)C2 the results were NPYLR7 agonist -1.4, mcGAS inh -5.0 and hcGAS lum -2.0.
Screening CC(Cn1ccnc1)NC(=O)c1ccccc1N(C)C(=O)c1cccs1 (configuration not stated) returned NPYLR7 agonist 4.7 and hcGAS lum -2.4.
COc1ccc(C=C2Oc3cc(O)ccc3C2=O)c(OC)c1 was read as NPYLR7 agonist 33.7 and hcGAS lum -8.1.
COCc1cc(C)nc(OCC(=O)N/N=C\c2cc(Br)cc(I)c2O)c1C#N was read as NPYLR7 agonist -0.4, mcGAS inh 0.7 and hcGAS lum -1.5.

Screening data deposited in PubChem BioAssay by Fisher Drug Discovery Resource Center.
